# From the supplement of paper PMC8728848
# The entries come from a sample that favours the strongest signals as a whole.
# What was measured:
# Assay in all cases: glycan array binding signal (z-score within array); higher = stronger binding
# Conditions in all cases: glycan notation: IUPAC condensed, linker removed; mutation: Y54A
# [1] = molecular target: Fuc(a1-2)Gal(b1-4)GlcNAc(b1-2)Man
# Procedure, shortened: (§1)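 Glycan array data were curated from 3228 arrays in the Consortium for Functional Glycomics database and kept only where the protein sequence was available. Glycan names were converted to IUPAC-condensed notation, and columns mapping to the same glycan were averaged. The binding signal is a within-array Z-score, averaged across arrays of the same protein sequence at different concentrations or buffers and across linkers. Negative Z-scores can be read as non-binding.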
# [2] = molecular target: Fuc(a1-2)Gal(b1-4)GlcNAc(b1-3)Gal(b1-4)GlcNAc(b1-2)Man(a1-3)[Fuc(a1-2)Gal(b1-4)GlcNAc(b1-3)Gal(b1-4)GlcNAc(b1-2)Man(a1-6)]Man(b1-4)GlcNAc(b1-4)GlcNAc
# Procedure, shortened: as §1
# [3] = molecular target: Fuc(a1-2)Gal6S(b1-3)GlcNAc
# Procedure, shortened: as §1
# [4] = molecular target: Fuc(a1-2)[Gal(a1-3)]Gal(b1-3)GlcNAc(b1-6)GalNAc
# Procedure, shortened: as §1
# [5] = molecular target: Fuc(a1-2)[GalNAc(a1-3)]Gal(b1-3)GalNAc(b1-3)Gal(a1-4)Gal(b1-4)Glc
# Procedure, shortened: as §1
# Fuc(b1-3)GlcNAc = molecular target: Fuc(b1-3)GlcNAc
# Procedure, shortened: as §1
# [6] = molecular target: Gal(a1-3)Gal(b1-4)GlcNAc(b1-2)Man(a1-3)[Gal(a1-3)Gal(b1-4)GlcNAc(b1-2)Man(a1-6)]Man(b1-4)GlcNAc(b1-4)GlcNAc
# Procedure, shortened: as §1
# [7] = molecular target: Gal(a1-3)Gal(b1-4)GlcNAc(b1-6)GalNAc
# Procedure, shortened: as §1
# Gal(b1-3)Gal = molecular target: Gal(b1-3)Gal
# Procedure, shortened: as §1
# [8] = molecular target: Gal(b1-3)GlcNAc(b1-3)Gal(b1-3)GlcNAc
# Procedure, shortened: as §1
# [9] = molecular target: Gal(b1-3)GlcNAc(b1-3)Gal(b1-4)Glc
# Procedure, shortened: as §1
# [10] = molecular target: Gal(b1-3)[Fuc(a1-4)]GlcNAc(b1-2)Man
# Procedure, shortened: as §1
# [11] = molecular target: Gal(b1-3)[Fuc(a1-4)]GlcNAc(b1-2)Man(a1-3)[Gal(b1-3)[Fuc(a1-4)]GlcNAc(b1-2)Man(a1-6)]Man(b1-4)GlcNAc(b1-4)[Fuc(a1-6)]GlcNAc
# Procedure, shortened: as §1
# [12] = molecular target: Gal(b1-4)GlcNAc(b1-2)[Gal(b1-4)GlcNAc(b1-4)]Man(a1-3)[Gal(b1-4)GlcNAc(b1-2)[Gal(b1-4)GlcNAc(b1-6)]Man(a1-6)]Man(b1-4)GlcNAc(b1-4)GlcNAc
# Procedure, shortened: as §1
# [13] = molecular target: Gal(b1-4)GlcNAc(b1-3)Gal(b1-4)GlcNAc(b1-3)Gal(b1-4)GlcNAc(b1-3)Gal(b1-4)GlcNAc(b1-2)Man(a1-3)[Gal(b1-4)GlcNAc(b1-3)Gal(b1-4)GlcNAc(b1-3)Gal(b1-4)GlcNAc(b1-3)Gal(b1-4)GlcNAc(b1-2)Man(a1-6)]Man(b1-4)GlcNAc(b1-4)GlcNAc
# Procedure, shortened: as §1
# [14] = molecular target: Gal(b1-4)GlcNAc(b1-3)Gal(b1-4)GlcNAc(b1-3)Gal(b1-4)GlcNAc(b1-3)Gal(b1-4)GlcNAc(b1-3)Gal(b1-4)GlcNAc(b1-2)Man(a1-3)[Gal(b1-4)GlcNAc(b1-3)Gal(b1-4)GlcNAc(b1-3)Gal(b1-4)GlcNAc(b1-3)Gal(b1-4)GlcNAc(b1-3)Gal(b1-4)GlcNAc(b1-2)Man(a1-6)]Man(b1-4)GlcNAc(b1-4)[Fuc(a1-6)]GlcNAc
# Procedure, shortened: as §1
# [15] = molecular target: Gal(b1-4)GlcNAc(b1-3)Gal(b1-4)GlcNAc(b1-3)Gal(b1-4)GlcNAc(b1-3)Gal(b1-4)GlcNAc(b1-3)Gal(b1-4)GlcNAc(b1-2)[Gal(b1-4)GlcNAc(b1-3)Gal(b1-4)GlcNAc(b1-3)Gal(b1-4)GlcNAc(b1-3)Gal(b1-4)GlcNAc(b1-3)Gal(b1-4)GlcNAc(b1-6)]Man(a1-6)[Gal(b1-4)GlcNAc(b1-3)Gal(b1-4)GlcNAc(b1-3)Gal(b1-4)GlcNAc(b1-3)Gal(b1-4)GlcNAc(b1-3)Gal(b1-4)GlcNAc(b1-2)Man(a1-3)]Man(b1-4)GlcNAc(b1-4)[Fuc(a1-6)]GlcNAc
# Procedure, shortened: as §1
# [16] = molecular target: Gal(b1-4)GlcNAc(b1-3)Gal(b1-4)GlcNAc(b1-3)[Gal(b1-4)GlcNAc(b1-3)Gal(b1-4)GlcNAc(b1-6)]GalNAc
# Procedure, shortened: as §1
# Gal(b1-6)Gal = molecular target: Gal(b1-6)Gal
# Procedure, shortened: as §1
# [17] = molecular target: Gal3S(b1-4)[Fuc(a1-3)]GlcNAc6S
# Procedure, shortened: as §1
# Gal3S6S(b1-4)GlcNAc6S = molecular target: Gal3S6S(b1-4)GlcNAc6S
# Procedure, shortened: as §1
# Gal4S6S(b1-4)GlcNAc = molecular target: Gal4S6S(b1-4)GlcNAc
# Procedure, shortened: as §1
# Gal6S(b1-4)GlcNAc = molecular target: Gal6S(b1-4)GlcNAc
# Procedure, shortened: as §1
# [18] = molecular target: GalNAc(b1-3)Gal(a1-4)Gal(b1-4)GlcNAc(b1-3)Gal(b1-4)Glc
# Procedure, shortened: as §1
# GalNAc(b1-3)GalNAc = molecular target: GalNAc(b1-3)GalNAc
# Procedure, shortened: as §1
# [19] = molecular target: GalNAc3S(b1-4)[Fuc(a1-3)]GlcNAc
# Procedure, shortened: as §1
# [20] = molecular target: GlcA3S(b1-3)Gal(b1-4)GlcNAc(b1-3)Gal(b1-4)Glc
# Procedure, shortened: as §1
# [21] = molecular target: GlcNAc(b1-2)Gal(b1-3)GalNAc
# Procedure, shortened: as §1
# [22] = molecular target: Man(a1-3)[Man(a1-6)]Man(a1-6)[Man(a1-2)Man(a1-3)]Man(b1-4)GlcNAc(b1-4)GlcNAc
# Procedure, shortened: as §1
# [23] = molecular target: Neu5Ac(a2-3)Gal(b1-3)GalNAc6S
# Procedure, shortened: as §1
# [24] = molecular target: Neu5Ac(a2-3)Gal(b1-3)GlcNAc(b1-2)Man(a1-3)[Neu5Ac(a2-3)Gal(b1-3)GlcNAc(b1-2)Man(a1-6)]Man(b1-4)GlcNAc(b1-4)GlcNAc
# Procedure, shortened: as §1
# [25] = molecular target: Neu5Ac(a2-3)Gal(b1-3)GlcNAc(b1-2)[Neu5Ac(a2-3)Gal(b1-3)GlcNAc(b1-4)]Man(a1-6)[Neu5Ac(a2-3)Gal(b1-3)GlcNAc(b1-2)Man(a1-3)]Man(b1-4)GlcNAc(b1-4)GlcNAc
# Procedure, shortened: as §1
# [26] = molecular target: Neu5Ac(a2-3)Gal(b1-3)GlcNAc6S
# Procedure, shortened: as §1
# [27] = molecular target: Neu5Ac(a2-3)Gal(b1-3)[Neu5Ac(a2-6)]GalNAc
# Procedure, shortened: as §1
# [28] = molecular target: Neu5Ac(a2-3)Gal(b1-4)GlcNAc(b1-2)Man(a1-3)[Neu5Ac(a2-3)Gal(b1-4)GlcNAc(b1-2)Man(a1-6)]Man(b1-4)GlcNAc(b1-4)GlcNAc
# Procedure, shortened: as §1
# [29] = molecular target: Neu5Ac(a2-3)Gal(b1-4)GlcNAc(b1-3)GalNAc
# Procedure, shortened: as §1
# [30] = molecular target: Neu5Ac(a2-3)Gal(b1-4)[Fuc(a1-3)]GlcNAc(b1-3)GalNAc
# Procedure, shortened: as §1
# [31] = molecular target: Neu5Ac(a2-3)Gal6S(b1-4)GlcNAc
# Procedure, shortened: as §1
# Neu5Ac(a2-6)Gal(b1-4)Glc = molecular target: Neu5Ac(a2-6)Gal(b1-4)Glc
# Procedure, shortened: as §1
# [32] = molecular target: Neu5Ac(a2-6)Gal(b1-4)GlcNAc(b1-2)Man(a1-3)[GlcNAc(b1-4)][Neu5Ac(a2-6)Gal(b1-4)GlcNAc(b1-2)Man(a1-6)]Man(b1-4)GlcNAc(b1-4)GlcNAc
# Procedure, shortened: as §1
# [33] = molecular target: Neu5Ac(a2-6)Gal(b1-4)GlcNAc(b1-2)[Neu5Ac(a2-6)Gal(b1-4)GlcNAc(b1-4)]Man(a1-3)[GlcNAc(b1-4)][Neu5Ac(a2-6)Gal(b1-4)GlcNAc(b1-2)[Neu5Ac(a2-6)Gal(b1-4)GlcNAc(b1-6)]Man(a1-6)]Man(b1-4)GlcNAc(b1-4)GlcNAc
# Procedure, shortened: as §1
# [34] = molecular target: Neu5Ac(a2-6)Gal(b1-4)GlcNAc(b1-3)Gal(b1-4)GlcNAc(b1-3)Gal(b1-4)GlcNAc
# Procedure, shortened: as §1
# [35] = molecular target: Neu5Ac(a2-6)Gal(b1-4)GlcNAc(b1-3)Gal(b1-4)[Fuc(a1-3)]GlcNAc(b1-3)Gal(b1-4)[Fuc(a1-3)]GlcNAc
# Procedure, shortened: as §1
# [36] = molecular target: Neu5Ac(a2-6)Gal(b1-4)GlcNAc(b1-6)[Gal(b1-3)]GalNAc
# Procedure, shortened: as §1
# [37] = molecular target: Neu5Ac(a2-6)Gal(b1-4)GlcNAc6S
# Procedure, shortened: as §1
# [38] = molecular target: Neu5Ac(a2-8)Neu5Ac(a2-8)Neu5Ac(a2-3)Gal(b1-4)Glc
# Procedure, shortened: as §1
# [39] = molecular target: Neu5Ac(a2-8)Neu5Gc(a2-3)Gal(b1-4)GlcNAc
# Procedure, shortened: as §1
# Neu5Ac(b2-6)GalNAc = molecular target: Neu5Ac(b2-6)GalNAc
# Procedure, shortened: as §1
# [40] = molecular target: Neu5Gc(a2-3)Gal(b1-4)GlcNAc(b1-3)Gal(b1-4)GlcNAc(b1-2)Man(a1-3)[Neu5Gc(a2-3)Gal(b1-4)GlcNAc(b1-3)Gal(b1-4)GlcNAc(b1-2)Man(a1-6)]Man(b1-4)GlcNAc(b1-4)GlcNAc
# Procedure, shortened: as §1
# [41] = molecular target: Neu5Gc(b2-6)Gal(b1-4)GlcNAc
# Procedure, shortened: as §1
binder,measurement,setting,value
"CBP21 (Serratia marcescens), O83009 (protein) MNKTSRTLLSLGLLSAAMFGVSQQANAHGYVESPASRAYQCKLQLNTQCGSVQAEPQSVEGLKGFPQAGPADGHIASADKSTFFELDQQTPTRWNKLNLKTGPNSFTWKLTARHSTTSWRYFITKPNWDASQPLTRASFDLTPFCQFNDGGAIPAAQVTHQCNIPADRSGSHVILAVWDIADTANAFYQAIDVNLSK",glycan array binding signal (z-score),[1],-0.872
same,glycan array binding signal (z-score),[2],2.34
same,glycan array binding signal (z-score),[3],4.33
same,glycan array binding signal (z-score),[4],-0.403
same,glycan array binding signal (z-score),[5],-0.164
same,glycan array binding signal (z-score),Fuc(b1-3)GlcNAc,-0.276
same,glycan array binding signal (z-score),[6],-0.395
same,glycan array binding signal (z-score),[7],1.24
same,glycan array binding signal (z-score),Gal(b1-3)Gal,-0.635
same,glycan array binding signal (z-score),[8],0.339
same,glycan array binding signal (z-score),[9],1.22
same,glycan array binding signal (z-score),[10],0.608
same,glycan array binding signal (z-score),[11],0.588
same,glycan array binding signal (z-score),[12],0.113
same,glycan array binding signal (z-score),[13],0.181
same,glycan array binding signal (z-score),[14],5.09
same,glycan array binding signal (z-score),[15],1.3
same,glycan array binding signal (z-score),[16],-0.31
same,glycan array binding signal (z-score),Gal(b1-6)Gal,-0.809
same,glycan array binding signal (z-score),[17],-0.109
same,glycan array binding signal (z-score),Gal3S6S(b1-4)GlcNAc6S,4.88
same,glycan array binding signal (z-score),Gal4S6S(b1-4)GlcNAc,0.517
same,glycan array binding signal (z-score),Gal6S(b1-4)GlcNAc,4.2
same,glycan array binding signal (z-score),[18],-0.857
same,glycan array binding signal (z-score),GalNAc(b1-3)GalNAc,-0.995
same,glycan array binding signal (z-score),[19],0.039
same,glycan array binding signal (z-score),[20],-0.278
same,glycan array binding signal (z-score),[21],-0.7
same,glycan array binding signal (z-score),[22],0.228
same,glycan array binding signal (z-score),[23],5.86
same,glycan array binding signal (z-score),[24],-0.307
same,glycan array binding signal (z-score),[25],5.4
same,glycan array binding signal (z-score),[26],-0.121
same,glycan array binding signal (z-score),[27],3.97
same,glycan array binding signal (z-score),[28],-0.458
same,glycan array binding signal (z-score),[29],3.83
same,glycan array binding signal (z-score),[30],0.503
same,glycan array binding signal (z-score),[31],4.07
same,glycan array binding signal (z-score),Neu5Ac(a2-6)Gal(b1-4)Glc,-0.381
same,glycan array binding signal (z-score),[32],-0.098
same,glycan array binding signal (z-score),[33],0.142
same,glycan array binding signal (z-score),[34],-0.314
same,glycan array binding signal (z-score),[35],4.6
same,glycan array binding signal (z-score),[36],0.13
same,glycan array binding signal (z-score),[37],3.37
same,glycan array binding signal (z-score),[38],0.027
same,glycan array binding signal (z-score),[39],-0.455
same,glycan array binding signal (z-score),Neu5Ac(b2-6)GalNAc,-0.919
same,glycan array binding signal (z-score),[40],2.24
same,glycan array binding signal (z-score),[41],-0.206
